# In PubChem BioAssay (NCATS):
# Inconclusive results are not listed. A number with no mark means an inactive call. Active and inactive are the calls of the source. The call rests on the fitted dose curve; in most records, active means well fitted inhibition curve with a large enough effect; inconclusive means small, poorly fitted or top-dose-only effect; inactive means flat fitted curve, though single readings scatter.
# Legend:
# Experiment in all cases: Cytotoxic Profiling of Annotated Libraries Using Quantitative High-Throughput Screening (AID 1296008); further: nearly all actives have a fitted effect of over 60% in size
# Settings in all cases: Five cell lines viability, CellTiter-Glo ATP luminescence, 48-72 h; max response: hits give low values
# CRL-7250 = normal cell line; tested on: CRL-7250
# Method in brief: (§1)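 Cells exposed to compounds for 48 or 72 hr at 37 degrees Celsius. Viability read as ATP-coupled luminescence with CellTiter-Glo after 10 min at room temperature.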
# HEK293 = tested on: HEK293
# Method in brief: as §1
# KB-3-1 = tested on: KB-3-1
# Method in brief: as §1
# NIH3T3 = tested on: NIH3T3
# Method in brief: as §1
# On the % scale 0 is the no-effect control and ±100 the full control effect; potency means the concentration at half of the fitted maximal effect.
compound,measurement,setting,value
C[C@H](NC(=O)CCc1nc2ccccc2c(=O)[nH]1)c1ccccc1,max response,CRL-7250,-24%
same,max response,HEK293,-7.11%
same,max response,KB-3-1,-7.76%
same,max response,NIH3T3,-5.46%
COc1cc2ncnc(Nc3ccc(O)cc3)c2cc1OC,outcome,CRL-7250,inactive
same,max response,HEK293,-8.09%
same,max response,KB-3-1,3.01%
same,max response,NIH3T3,2.24%
COC(=O)CC1CC(c2ccc(O)cc2)=NO1 (configuration not stated),max response,CRL-7250,-3.02%
same,max response,HEK293,0.726%
same,max response,KB-3-1,-14.5%
same,max response,NIH3T3,-0.902%
C[C@H](C(=O)NC1CCCC1)N(C(=O)Cn1nnc(-c2ccc3c(c2)OCO3)n1)C1CCCCC1,outcome,CRL-7250,inactive
same,max response,HEK293,2.96%
same,max response,KB-3-1,5.01%
same,outcome,NIH3T3,inactive
C=CC1C(OC2OC(CO)C(O)C(O)C2O)OC=C2C(=O)N3C(C(=O)O)Cc4c([nH]c5ccccc45)C3CC21 (configuration not stated),outcome,CRL-7250,inactive
same,max response,HEK293,0.732%
same,max response,KB-3-1,6.21%
same,max response,NIH3T3,-3.8%
CCC(C)C(=O)O[C@H]1CCC=C2C=C[C@H](C)[C@H](CC[C@@H](O)C[C@@H](O)CC(=O)O)[C@H]21 (some centres not stated),Potency,CRL-7250,7.96 µM (active)
same,max response,HEK293,0.832%
same,max response,KB-3-1,7.29%
same,max response,NIH3T3,-16.9%
CC(=O)c1ccc(O[C@@H]2O[C@H](CO)[C@@H](O)[C@H](O)[C@H]2O)cc1,max response,CRL-7250,-8.35%
same,max response,HEK293,-8.37%
same,max response,KB-3-1,2.85%
same,max response,NIH3T3,-22.7%
CC(=O)NCC(=O)N1C2CCC1c1cc(Nc3ncc(C(F)(F)F)c(NC4CCC4)n3)ccc12 (configuration not stated),Potency,CRL-7250,1.64 µM (active)
same,Potency,HEK293,2.59 µM (active)
same,Potency,KB-3-1,1.03 µM (active)
same,Potency,NIH3T3,1.3 µM (active)
CC#CC(=O)N1CCC[C@H]1c1nc(-c2ccc(C(=O)Nc3ccccn3)cc2)c2c(N)nccn12,max response,CRL-7250,-4.15%
same,max response,HEK293,-0.695%
same,outcome,KB-3-1,inactive
same,max response,NIH3T3,-4.42%
C[C@@H]1C(=O)O[C@H]2[C@@H](O)C34[C@H]5C[C@@H](C(C)(C)C)C36[C@@H](OC(=O)[C@@H]6O)O[C@@]4(C(=O)O5)[C@@]12O (some centres not stated),max response,CRL-7250,-0.587%
same,max response,HEK293,-1.43%
same,max response,KB-3-1,-6.44%
same,max response,NIH3T3,-0.498%
COC1CC(O[C@H]2CC[C@@]3(C)C(=CC[C@]4(O)C3[C@H](OC(C)=O)[C@@H](OC(=O)c3ccccc3)[C@]3(C)[C@@H](C(C)=O)CC[C@@]34O)C2)OC(C)C1OC1CC(OC)C(OC2CC(OC)C(OC3OC(C)C(OC4OC(CO)C(O)C(O)C4O)C(OC)C3O)C(C)O2)C(C)O1 (some centres not stated),outcome,CRL-7250,inactive
same,max response,HEK293,1.75%
same,max response,KB-3-1,0.0608%
same,max response,NIH3T3,-0.853%
CC1OC(O[C@H]2CC[C@@]3(C)C(CC[C@]4(C)C3CC=C3C5CC(C)(C)CC[C@]5(C(=O)OC5OC(CO)C(OC6OC(COC7OCC(O)C(O)C7O)C(O)C(O)C6O)C(O)C5O)CC[C@]34C)C2(C)C)C(O)C(O)C1OC1OCC(OC2OCC(O)C(O)C2O)C(O)C1O (some centres not stated),max response,CRL-7250,-5.53%
same,max response,HEK293,1.98%
same,outcome,KB-3-1,inactive
same,max response,NIH3T3,-4.7%
CC(C)=CCC[C@](C)(O[C@@H]1O[C@H](CO)[C@@H](O)[C@H](O)[C@H]1O)[C@H]1CC[C@]2(C)[C@@H]1[C@H](O)CC1[C@@]3(C)CC[C@H](O)C(C)(C)C3[C@@H](O[C@@H]3O[C@H](CO)[C@@H](O)[C@H](O)[C@H]3O[C@@H]3OC[C@@H](O)[C@H](O)[C@H]3O)C[C@]12C (some centres not stated),max response,CRL-7250,-28%
same,max response,HEK293,-0.716%
same,max response,KB-3-1,-9.18%
same,max response,NIH3T3,-2.19%
